Inconclusive results are not listed. Entries that show only a call come without a potency. Active and inactive are the calls of the source. Calls come from the whole dose curve; as a rule, active = well fitted inhibition curve with a large enough effect; inconclusive = small, poorly fitted or top-dose-only effect; inactive = no such curve, though single readings can be large or run the other way.
These molecules were tested against Cytochrome P450 3A7 (Homo sapiens) (UniProt P24462) (assay: Cytochrome P450 family 3 subfamily A member 7 (CYP3A7) small molecule antagonists: luciferase biochemical qHTS assay (AID 1963596; note: nearly all actives have a fitted effect of over 40% in size)). Conditions: P450-Glo CYP3A7 enzyme luminescence, 1 h; series mostly up to 57.4 µM.
Sequence of Cytochrome P450 3A7 (Homo sapiens) (P24462 whole entry, looked up): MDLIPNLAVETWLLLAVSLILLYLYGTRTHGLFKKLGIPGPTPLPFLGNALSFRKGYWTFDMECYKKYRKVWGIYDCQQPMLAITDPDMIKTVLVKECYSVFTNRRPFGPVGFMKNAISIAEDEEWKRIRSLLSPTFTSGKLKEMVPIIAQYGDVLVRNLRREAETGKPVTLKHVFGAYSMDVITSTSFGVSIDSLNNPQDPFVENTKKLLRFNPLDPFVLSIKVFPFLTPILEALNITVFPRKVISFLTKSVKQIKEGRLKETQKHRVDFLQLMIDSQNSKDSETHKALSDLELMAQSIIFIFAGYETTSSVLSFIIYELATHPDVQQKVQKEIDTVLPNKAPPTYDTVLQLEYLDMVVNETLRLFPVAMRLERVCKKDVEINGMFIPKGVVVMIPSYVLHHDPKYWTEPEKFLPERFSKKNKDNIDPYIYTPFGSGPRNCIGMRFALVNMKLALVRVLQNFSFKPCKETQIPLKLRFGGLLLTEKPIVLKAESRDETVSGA
In short: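 Luminescence from luciferin released by CYP3A7 from a proluciferin substrate, read 20 min after detection reagent. Compound and enzyme-substrate mix sat 10 min before NADPH regeneration solution; reaction ran 1 h at room temperature.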

Q: How did the Potency turn out when COc1nccnc1NS(=O)(=O)c1ccc(N)cc1 was run?
A: inactive

Q: COCC(=O)Nc1c(I)c(C(=O)NCC(O)CO)c(I)c(C(=O)N(C)CC(O)CO)c1I (configuration not stated) was tested. Which Potency did it give?
A: inactive

Q: Which Potency does the source give for O=C(c1ccco1)N1CCNCC1 here?
A: inactive

Q: Which Potency does the source give for O=C(O)c1ccc(OCCN2CCCCC2)cc1 here?
A: inactive

Q: OC[C@@H](O)[C@H](O)[C@H](O)[C@@H](O)CO was tested. Which Potency did it give?
A: inactive

Q: How did the Potency turn out when CC(C)(C)NC[C@H](O)COc1nsnc1N1CCOCC1 was run?
A: inactive

Q: With CC(C(=O)O)c1cccc(Oc2ccccc2)c1 (configuration not stated) as the molecule, how does the Potency read?
A: inactive

Q: How did the Potency turn out when CCN(CC)CCN was run?
A: inactive

Q: For COC(=O)c1nc(Cl)c(Cl)nc1N, which Potency is on record?
A: inactive

Q: How did the Potency turn out when CC(C)CCCC(C)N (configuration not stated) was run?
A: inactive

Q: With CC(=O)NO as the molecule, how does the Potency read?
A: inactive

Q: Which Potency does the source give for CC(=O)N1C[C@H](O)C[C@H]1C(=O)O here?
A: inactive

Q: O=C(NCC(=O)N1CCCC1)Nc1ccc2cnccc2c1 was tested. Which Potency did it give?
A: inactive

Q: With CCOc1ccccc1C(N)=O as the molecule, how does the Potency read?
A: inactive

Q: With C=C(C)C(=O)OCC(O)CO (configuration not stated) as the molecule, how does the Potency read?
A: inactive

Q: With CCCCCCCCCCCCCCCC(=O)O as the molecule, how does the Potency read?
A: inactive

Q: C[C@H]1O[C@H](O[C@H]2[C@H](O)[C@@H](O)[C@@H](O[C@H]3[C@H](O)[C@@H](O)[C@H](O)O[C@@H]3CO)O[C@@H]2CO)[C@H](O)[C@@H](O)[C@@H]1N[C@H]1C=C(CO)[C@@H](O)[C@H](O)[C@H]1O was tested. Which Potency did it give?
A: inactive

Q: CC(=O)N(CC(O)CO)c1c(I)c(C(=O)NCC(O)CO)c(I)c(C(=O)NCC(O)CO)c1I (configuration not stated) was tested. Which Potency did it give?
A: inactive

Q: CC(=O)OC(C)C[N+](C)(C)C (configuration not stated) was tested. Which Potency did it give?
A: inactive

Q: Which Potency does the source give for Nc1c2c(nc3ccccc13)CCCC2O (configuration not stated) here?
A: inactive

Q: Which Potency does the source give for NS(=O)(=O)Cc1noc2ccccc12 here?
A: inactive

Q: How did the Potency turn out when CC(=O)c1ccc(OCC(=O)N2CCCCC2)cc1 was run?
A: inactive

From PubChem BioAssay (NCATS)
